In PubChem BioAssay (Tox21):
Results filed as inconclusive are left out. The source made the active and inactive calls. Unless noted, calls follow the shape of the dose curve; as a rule, active = well fitted curve in the direction sought with a large enough effect in the repeat runs; inconclusive = weak or mixed curves; inactive = no such curve, though single readings can be large; an effect the other way counts as inactive or inconclusive.

Legend:
[1] = target: Retinoic acid receptor RXR-alpha (Homo sapiens) (UniProt P19793); test: qHTS assay to identify small molecule agonists of the RXR signaling pathway (AID 1159527; calls by dose curve; also: nearly all actives have a fitted effect of over 35% in size)
Retinoic acid receptor RXR-alpha (Homo sapiens), sequence (P19793 whole entry, looked up): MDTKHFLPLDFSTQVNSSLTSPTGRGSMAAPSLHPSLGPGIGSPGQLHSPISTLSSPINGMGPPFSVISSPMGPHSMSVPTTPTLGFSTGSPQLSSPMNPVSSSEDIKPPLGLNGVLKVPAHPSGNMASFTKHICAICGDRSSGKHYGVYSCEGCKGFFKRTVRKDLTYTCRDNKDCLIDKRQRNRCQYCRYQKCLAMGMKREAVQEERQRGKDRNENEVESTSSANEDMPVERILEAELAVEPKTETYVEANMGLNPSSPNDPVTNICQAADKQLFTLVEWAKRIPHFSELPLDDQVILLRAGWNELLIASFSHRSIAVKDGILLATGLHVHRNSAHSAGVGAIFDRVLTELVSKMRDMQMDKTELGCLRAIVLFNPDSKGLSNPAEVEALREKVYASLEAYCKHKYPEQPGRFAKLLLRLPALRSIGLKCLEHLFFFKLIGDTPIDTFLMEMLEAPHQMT
How it was run: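 Read-out: beta-lactamase FRET ratio (405 nm excitation, 460 and 530 nm emission) after 2 hr substrate loading at room temperature. Cells were RXR-alpha-UAS-bla HEK 293T treated with compounds for 16 hr in 2% charcoal-stripped FBS medium.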

[2] = qHTS assay to identify small molecule agonists of the RXR signaling pathway - cell viability counter screen (AID 1159529); also: series mostly up to about 77 µM; nearly all actives have a fitted effect of over 50% in size
How it was run: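 HEK 293T RXRa-bla cells, 2% CS-FBS; 5 h settle; cpd 16 h 37 C, 5% CO2; CellTiter-Glo 30 min RT, luminescence. Tetraoctyl ammonium bromide as positive control.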

[3] = qHTS assay to identify small molecule antagonists of the retinoid acid receptor (RAR) signaling pathway - cell viability counter screen (AID 1159551); also: nearly all actives have a fitted effect of over 35% in size
How it was run: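 C3RL4 cells were seeded overnight at 37 C, then treated with compounds plus 1 uM (final) retinol for 6 h at 37 C. Viability was read as ATP by CellTiter-Glo luminescence after 30 min at room temperature.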

[4] = qHTS assay to identify small molecule antagonists of the retinoic acid receptor (RAR) signaling pathway (AID 1159552; also: nearly all actives have a fitted effect of over 50% in size)
How it was run: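 Cells of the C3RL4 line were seeded, incubated overnight, then dosed with compounds in DMSO followed immediately by retinol (1 uM final). Six hours later luciferase detection reagent went in; signal was measured after 30 min at RT.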

[5] = qHTS assay to identify small molecule agonists of the retinoic acid receptor (RAR) signaling pathway (AID 1159553)
How it was run: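 C3RL4 cells carrying a RARE luciferase reporter were plated overnight at 37 C, then exposed to compounds in DMSO for 6 hr at 37 C and 5% CO2. Luminescence was read 30 min after luciferase reagent addition at room temperature.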

[6] = qHTS assay to identify small molecule antagonists of the estrogen related receptor (ERR) signaling pathway from Tox21 library - cell viability counter screen (AID 1224834); also: nearly all actives have a fitted effect of over 30% in size
How it was run: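 ERR reporter cells were plated 6 h before compound addition, then exposed to test compounds in DMSO for 17.5 h at 37 C. Viability was read as CellTiter-Fluor fluorescence after a 30-minute incubation at 37 C.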

[7] = qHTS assay to identify small molecule agonists of the constitutive androstane receptor (CAR) signaling pathway - cell viability counter screen (AID 1224836); also: series mostly up to about 92 µM; nearly all actives have a fitted effect of over 45% in size
How it was run: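 HepG2-CYP2B6-hCAR, 2500 cells/well, 4 h pre-incubation; cpd 15 conc + PK11195 0.75 uM final; 23 h, 37 C/5% CO2; CellTiter-Fluor, fluorescence.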

[8] = qHTS assay to identify small molecule antagonists of the constitutive androstane receptor (CAR) signaling pathway - cell viability counter screen (AID 1224837); also: series mostly up to about 92 µM; nearly all actives have a fitted effect of over 45% in size
How it was run: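 HepG2 cells stably expressing hCAR and a CYP2B6-2.2kb reporter were plated and pre-incubated 4 hr at 37 C/5% CO2, then given compounds at 15 concentrations plus 50 nM CITCO (final). After 23 hr, viability was read by CellTiter-Fluor fluorescence.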

[9] = target: Nuclear receptor subfamily 1 group I member 3 (Homo sapiens) (UniProt Q14994); test: qHTS assay to identify small molecule antagonists of the constitutive androstane receptor (CAR) signaling pathway (AID 1224838); also: nearly all actives have a fitted effect of over 40% in size
Nuclear receptor subfamily 1 group I member 3 (Homo sapiens), sequence (Q14994 whole entry, looked up): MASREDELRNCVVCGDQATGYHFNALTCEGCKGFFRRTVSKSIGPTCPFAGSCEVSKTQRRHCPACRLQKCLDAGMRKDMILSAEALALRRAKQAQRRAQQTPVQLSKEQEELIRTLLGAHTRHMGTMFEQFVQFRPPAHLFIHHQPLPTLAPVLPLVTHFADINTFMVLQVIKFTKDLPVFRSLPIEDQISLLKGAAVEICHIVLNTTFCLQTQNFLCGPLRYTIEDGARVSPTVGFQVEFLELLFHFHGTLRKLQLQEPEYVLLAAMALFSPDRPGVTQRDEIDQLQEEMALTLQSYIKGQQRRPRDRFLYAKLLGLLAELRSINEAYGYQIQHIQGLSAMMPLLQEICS
How it was run: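 HepG2 cells stably co-transfected with hCAR and a CYP2B6-2.2kb luciferase reporter were seeded 4 h before compound addition at 15 concentrations. Cells were stimulated with 50 nM CITCO (final) for 24 h at 37 C; luciferase luminescence was then read.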

[10] = target: Nuclear receptor subfamily 1 group I member 3 (Homo sapiens) (UniProt Q14994); test: qHTS assay to identify small molecule agonists of the constitutive androstane receptor (CAR) signaling pathway (AID 1224839);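 also: HepG2 cells stably carrying human CAR and a CYP2B6 luciferase reporter; series mostly up to about 92 µM; nearly all actives have a fitted effect of over 15% in size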
How it was run: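 HepG2-CYP2B6-hCAR cells, 2500/well, 4 h pre-incubation; compounds 15 conc.; PK11195 0.75 uM final; 24 h, 37 C/5% CO2; ONE-Glo luciferase read.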

[11] = qHTS assay to identify small molecule antagonists of the estrogen related receptor signaling pathway with the pleiotropic PPARgamma coactivator (PGC) from Tox21 10K library - cell viability counter screen (AID 1224840; active = well fitted cell-killing curve with a large enough effect in the repeat runs, not every such curve was filed as active; also: nearly all actives have a fitted effect of over 40% in size)
How it was run: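 PGC/ERR cells were seeded at 2,000 cells/well and left 6 hours at 37 C/5% CO2 before pin-tool addition of compounds in DMSO. After 17.5 hours at 37 C, CellTiter-Fluor was added and fluorescence read 30 minutes later.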

[12] = qHTS assay to identify small molecule antagonists of the estrogen related receptor signaling pathway with the pleiotropic PPARgamma coactivator (PGC) from Tox21 10K library (AID 1224841; call rule not given here; also: actives are mostly falling curves and most rising ones were filed inactive; nearly all actives have a fitted effect of over 50% in size; also: potency is read from the fitted curve at half-maximal effect; as to activity, negative = inhibition: series mostly up to about 92 µM)
How it was run: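 PGC/ERR reporter cells were seeded at 2,000 cells/well and held 6 hours at 37 C/5% CO2 before pin-tool addition of compounds in DMSO. After 18 hours at 37 C, One-Glo was added and luminescence read after 30 minutes at room temperature.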

[13] = qHTS assay to identify small molecule agonists of the estrogen related receptor signaling pathway with the pleiotropic PPARgamma coactivator (PGC) from Tox21 10K library (AID 1224842); also: nearly all actives have a fitted effect of over 15% in size
How it was run: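 PGC/ERR reporter cells (NTP line) were seeded 2,000 per well, rested 6 h at 37 C/5% CO2, then pin-dosed with compounds in DMSO for 18 h at 37 C; luciferase read by One-Glo luminescence after 30 min at room temperature.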

[14] = target: Luciferin 4-monooxygenase (Photinus pyralis) (UniProt P08659); test: qHTS assay to identify small molecule inhibitors of firefly luciferase (AID 1224835); also: series mostly up to about 120 µM; nearly all actives have a fitted effect of over 25% in size
Luciferin 4-monooxygenase (Photinus pyralis), sequence (P08659 whole entry, looked up): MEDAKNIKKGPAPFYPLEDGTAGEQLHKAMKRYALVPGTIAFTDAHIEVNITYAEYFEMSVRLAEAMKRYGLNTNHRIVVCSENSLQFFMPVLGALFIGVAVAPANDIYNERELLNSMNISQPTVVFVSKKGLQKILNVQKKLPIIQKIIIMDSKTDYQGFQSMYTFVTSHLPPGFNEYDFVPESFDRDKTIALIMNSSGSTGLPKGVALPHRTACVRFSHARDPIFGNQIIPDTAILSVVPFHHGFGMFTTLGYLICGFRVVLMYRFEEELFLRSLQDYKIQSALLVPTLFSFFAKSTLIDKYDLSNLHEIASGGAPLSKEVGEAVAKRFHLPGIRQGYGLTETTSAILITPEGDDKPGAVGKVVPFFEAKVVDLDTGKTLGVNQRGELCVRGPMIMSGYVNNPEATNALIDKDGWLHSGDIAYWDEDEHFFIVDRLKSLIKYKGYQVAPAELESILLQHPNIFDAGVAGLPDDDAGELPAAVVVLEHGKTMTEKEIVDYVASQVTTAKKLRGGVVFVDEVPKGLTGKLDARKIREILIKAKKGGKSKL
How it was run: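 Quantitative HTS format; KM concentrations of both substrates. Purified P. pyralis FLuc activity quantified from luminescence images.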
% is scaled to controls: 0 for no effect and ±100 for the full control effect.

OC[C@H]1O[C@@H](O[C@H]2[C@H](O)[C@@H](O)[C@H](O)O[C@@H]2CO)[C@H](O)[C@@H](O)[C@H]1O
inactive: Potency [1] | Potency [2] | outcome [3] | Potency [4] | Potency [5] | Potency [6] | Potency [7] | Potency [8] | Potency [9] | Potency [10] | Potency [11] | Potency [12] | Potency [13]

COC(=O)N[C@H](C(=O)N[C@@H](Cc1ccccc1)[C@@H](O)CN(Cc1ccc(-c2ccccn2)cc1)NC(=O)[C@@H](NC(=O)OC)C(C)(C)C)C(C)(C)C
inactive: Potency [1] | Potency [2] | outcome [3] | Potency [4] | Potency [5] | Potency [6] | Potency [7] | Potency [8] | Potency [10] | Potency [11]

O=c1[nH]c(=O)n([C@H]2C[C@H](O)[C@@H](CO)O2)cc1C(F)(F)F
inactive: Potency [1] | Potency [2] | outcome [3] | Potency [4] | Potency [5] | Potency [6] | Potency [7] | Potency [8] | Potency [10] | Potency [11] | Potency [12] | Potency [13]

CN1CCN(c2c(F)cc3c(=O)c(C(=O)O)cn4c3c2SCC4)CC1
inactive: Potency [1] | Potency [2] | outcome [3] | Potency [4] | Potency [5] | Potency [6] | Potency [7] | Potency [8] | Potency [9] | Potency [10] | Potency [11]

Cn1cnc2c(F)c(Nc3ccc(Br)cc3Cl)c(C(=O)NOCCO)cc21
inactive: Potency [1] | Potency [2] | outcome [3] | Potency [4] | Potency [5] | Potency [6] | Potency [7] | Potency [8] | Potency [9] | Potency [10] | Potency [11] | Potency [12] | Potency [13]

O=C1CCCCC1C1CCCCC1 (stereo not given)
inactive: Potency [1] | Potency [2] | outcome [3] | Potency [4] | Potency [5] | Potency [6] | Potency [7] | Potency [8] | Potency [11]

CC1CN(c2ccccc2)NC1=O (stereo not given)
inactive: Potency [1] | Potency [2] | outcome [3] | Potency [4] | Potency [6] | Potency [14] | Potency [7] | Potency [8] | Potency [9] | Potency [11]

C[C@@H]1CN(c2c(F)c(F)c3c(=O)c(C(=O)O)cn(C4CC4)c3c2F)C[C@H](C)N1
inactive: activation [1] 6.08% [at 15.8 µM] | activity change, negative = cytotoxicity [2] 10.3% [at 15.8 µM] | activity change, negative = cytotoxicity [3] 3.44% [at 19 µM] | activity, negative = inhibition [4] 16.3% [at 19 µM] | Potency [5] | viability change, negative = cytotoxic [6] 2.27% [at 19 µM] | viability change, negative = cytotoxic [7] 4.91% [at 19 µM] | activity change, negative = cytotoxicity [8] 2.19% [at 19 µM] | activity, negative = inhibition [9] 14.9% [at 19 µM] | activation [10] 0.519% [at 19 µM] | viability change, negative = cytotoxic [11] 2.41% [at 19 µM] | activity, negative = inhibition [12] 20.9% [at 19 µM] | activation [13] 6.21% [at 19 µM]

NCCC(O)(P(=O)(O)O)P(=O)(O)O
inactive: Potency [1] | Potency [2] | outcome [3] | Potency [4] | Potency [5] | Potency [6] | Potency [7] | Potency [8] | Potency [10] | Potency [11] | Potency [12] | Potency [13]

OCc1c2ccccc2cc2ccccc12
active: Potency [12] 68.8 µM
inactive: Potency [1] | Potency [2] | outcome [3] | Potency [4] | Potency [6] | Potency [7] | Potency [8] | Potency [9] | Potency [11] | Potency [13]

Cc1ncc(CO)c(CN)c1O
inactive: Potency [1] | Potency [2] | outcome [3] | Potency [4] | Potency [5] | Potency [6] | Potency [7] | Potency [8] | Potency [10] | Potency [11] | Potency [12] | Potency [13]

COc1nc(C)nc(NC(=O)NS(=O)(=O)c2ccccc2OCCCl)n1
inactive: Potency [1] | Potency [2] | outcome [3] | Potency [4] | Potency [5] | Potency [6] | Potency [7] | Potency [8] | Potency [9] | Potency [10] | Potency [11] | Potency [12] | Potency [13]

CC(C)Nc1nc(N)nc(Cl)n1
inactive: Potency [1] | Potency [2] | outcome [3] | Potency [4] | Potency [5] | Potency [6] | Potency [7] | Potency [8] | Potency [9] | Potency [10] | Potency [11]

O=C1CCN(c2ccccc2)N1
inactive: Potency [1] | Potency [2] | outcome [3] | Potency [4] | Potency [5] | Potency [14] | Potency [7] | Potency [8] | Potency [10] | Potency [11] | Potency [12] | Potency [13]

Clc1cccc(-c2cc(Cl)cc(Cl)c2)c1
inactive: Potency [1] | outcome [3] | Potency [4] | Potency [5] | Potency [6] | Potency [14] | Potency [7] | Potency [8] | Potency [9] | Potency [11] | Potency [12] | Potency [13]

O=C(O)[C@@H](O)[C@H](O)[C@H](O)[C@@H](O)C(=O)O
inactive: Potency [1] | outcome [3] | Potency [6] | Potency [7] | Potency [8] | Potency [11] | Potency [12] | Potency [13]

Cc1cn([C@@H]2O[C@H](CO)[C@@H](O)[C@@H]2F)c(=O)[nH]c1=O
inactive: Potency [2] | outcome [3] | Potency [4] | Potency [5] | Potency [6] | Potency [14] | Potency [7] | Potency [8] | Potency [9] | Potency [10] | Potency [11]

Cc1c(C(=O)NCCO)[n+](=O)c2ccccc2n1[O-]
inactive: Potency [1] | Potency [2] | outcome [3] | Potency [6] | Potency [14] | Potency [7] | Potency [8] | Potency [10] | Potency [11]

N#CSCC(=O)O
inactive: Potency [2] | outcome [3] | Potency [4] | Potency [5] | Potency [6] | Potency [14] | Potency [7] | Potency [8] | Potency [9] | Potency [10] | Potency [11] | Potency [12] | Potency [13]
